Only some compounds are listed: those with a hit (about 8.7% of all), similar ones and a draw of the others.
VACV Venus inh: inhibitors of vaccinia virus (Venus reporter). 330,000 compounds, 0.46% hits. Vaccinia virus Venus reporter expression, fluorescence. Potency, µM (series often up to 36.5 µM), without a hit: top-dose activity change, negative = inhibition, usual class: inhibitors. AID 720580; calls by dose curve; tested in A549 cells; further: nearly all actives have a fitted effect of over 30% in size
Pf growth 96h: P. falciparum growth inhibition at 96 hour, primary screen for plastid delayed-death inhibitors. P. falciparum luciferase reporter growth, 96 h. AID 504834. Potency, µM (highest dose often 28.7 µM), without a hit: at the highest dose activity change, negative = inhibition, hits mostly inhibitors. 320,000 compounds, 6.9% hits
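P. falciparum expressing integrated firefly luciferase grown in erythrocytes (2% hematocrit, 0.05% parasitemia final) with compounds for 96 hours at 37 C, 5% CO2. Growth inhibition read as loss of luminescence after adding luciferase detection reagent.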
VACV mCherry inh: vaccinia inhibition (mCherry reporter) | Vaccinia virus mCherry reporter infection, fluorescence | AID 720579 | 310,000 compounds, 0.63% hits | Potency, µM (doses to about 36.5 µM), inactives show at the highest dose activity change, negative = inhibition, most hits filed as inhibitors; calls by dose curve; tested in A549 cells; further: nearly all actives have a fitted effect of over 35% in size
AMA1-RON2 inh: AMA1-RON2 (P. falciparum) interaction inhibition. AlphaScreen AMA1-biotinylated RON2 peptide binding. Potency, µM (highest dose often 58.2 µM), inactives show at the top dose activity change, negative = inhibition, actives largely listed as inhibitors. 360,000 compounds, 0.2% hits. AID 720542;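 further: 0% = vehicle wells and -100% = peptide control; nearly all actives have a fitted effect of over 45% in size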
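AMA1 (3D7) with his tag at 25 nM final met compounds first, then biotinylated RON2 peptide at 25 nM; detection used donor plus acceptor beads, 10 µg/mL apiece, read by AlphaScreen after 30 min at room temperature.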
Pf growth 48h: P. falciparum growth inhibition at 48 hours (one generation). P. falciparum luciferase growth in erythrocytes, 48 h. Potency, µM (titrated, usually from 28.7 µM), for the others: top-dose activity change, negative = inhibition, most hits filed as inhibitors. 310,000 compounds, 5.9% hits. AID 504832
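Luciferase-expressing P. falciparum in infected erythrocytes (2% hematocrit, 0.1% parasitemia final) in RPMI 1640/0.5% Albumax were exposed to compound for 48 hours at 37 C, 5% CO2; growth read as luminescence.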
* = called active by the depositor; i = inactive; ? = inconclusive; nt = no result given; [ ] = another dose, or the depositor's remark. Unless noted, the call rests on the fitted dose curve; in most records, active means well fitted curve in the direction sought with a large enough effect; inconclusive means small, poorly fitted or top-dose-only effect, or another doubt; inactive means no such curve, though single readings can be large; an effect the other way counts as inactive or inconclusive. Unless noted, on the % scale 0 is the no-effect control and ±100 the full control effect; potency means the concentration at half of the fitted maximal effect.

SMILES	VACV Venus inh	Pf growth 96h	VACV mCherry inh	AMA1-RON2 inh	Pf growth 48h
O=C(Nc1ccccc1Oc1cccnc1)C1CCCN(Cc2ccccc2O)C1 (stereo not given)	-15%	0%	-8%	1%	13µM*
Cn1cccc1Cc1nnc(SCC(N)=O)n1CCc1ccccc1	8%	?	1%	6%	2%
CN(Cc1ccon1)C(=O)c1ccc2nc(Cc3cccc(Cl)c3)oc2c1	-7%	13µM*	-11%	0%	0%
CCc1nc2c(c(=O)[nH]1)C1(CCCC1)Cc1ccccc1-2	-6%	?	-11%	?	2%
COc1ccc(-c2nc3n(c(=O)c2C#N)CCS3)cc1OC	-22%	35%	-4%	13%	29%
O=C(Nc1cccc(S(=O)(=O)C(F)F)c1)c1ccc(Cl)c(S(=O)(=O)N2CCOCC2)c1	?	nt	i	-18%	9.3µM*
CCOc1ccc(NC(=O)c2cccc(NC3=NC4CS(=O)(=O)CC4S3)c2)cc1 (stereo not given)	-11%	8.3µM*	i	7%	15%
COc1cccc(NS(=O)(=O)c2ccc3[nH]cc(C(=O)NCCc4ccc(C)cc4)c(=O)c3c2)c1	-10%[7.34 µM]	12µM*	-9%[7.34 µM]	nt	?
Cc1c(C(=O)NCC2COc3ccccc3O2)oc2ccc(S(=O)(=O)N3CC(C)CC(C)C3)cc12 (stereo not given)	-8%	nt	i	-4%	8.3µM*
CCCCNS(=O)(=O)c1ccc2nc(-c3cccnc3)cc(C(=O)NCCCOC(C)C)c2c1	-5%	nt	-9%	nt	nt
CC(=O)c1nc2ccccc2n1S(=O)(=O)c1ccc(Cl)cc1	nt	12µM*	nt	-1%	6%
c1csc(CNc2nc(CN3CCCC(c4nc5ccccc5o4)C3)nc3ccccc23)c1 (stereo not given)	2%	nt	-14%	nt	nt
Nc1ccccc1C#CC(=O)c1ccccc1	22µM*	3%	?	0%	?
COC(=O)c1ccc(NC(=O)CCN2CCN(CCC(=O)Nc3ccc(C(=O)OC)cc3)CC2)cc1	-7%	?	nt	-2%	-20%
Fc1cccc(C2NN=C(c3ccccc3)S2)c1 (stereo not given)	-15%	246%	i	14%	270%
CCN(CC)c1ccc(NC(=O)CCc2c(C)nc3ncnn3c2C)c(C)c1	-9%	nt	-11%	nt	nt
COc1ccc(Cl)cc1NC(=O)CSc1nnc2[nH]c(=O)cc(C)n12	-10%	nt	i	nt	nt
COc1ccc(OC)c(C(=O)C2COC(=O)C2)c1 (stereo not given)	-2%	49%	nt	8%	10µM*
CCc1ccccc1NC(=O)CN(C)C(=O)c1cc(C2CC2)nc2c1cnn2C(C)C	nt	?	nt	0%	12µM*
Cc1ccc(CNC(=O)c2cc(C3CC3)nc3c2cnn3C(C)C)cc1	nt	?	nt	42%	13µM*
CCOc1ccc(/C=C/C(O)=C2/C(=O)N(C)C3(C)CC2c2ccccc2O3)cc1OC (stereo not given)	-28%	20%	?	-12%	6.6µM*
Cc1cc(NC(=O)N2CCC(CN3CCOCC3)CC2)ccc1Br	-21%	nt	-13%	nt	nt
CCCC(NC(=O)CCl)c1ccccc1 (stereo not given)	-25%	?	-18%	-8%	9.3µM*
Cc1cc(SCC(=O)NN)c2cc(Br)ccc2n1	-14%	?	-11%	79%	15µM*
Cc1ccc2c(c1)/C(=C/c1ccc(F)cc1)C(=O)N2	nt	2%	nt	-10%	?
SMILES	VACV Venus inh	Pf growth 96h	VACV mCherry inh	AMA1-RON2 inh	Pf growth 48h
Cn1cnnc1SCC(=O)NCCC(c1ccccc1)c1ccccc1	22%	nt	nt	9%	7%
COCCN(C(=O)Cn1c(C(F)(F)F)nc2ccccc21)c1c(N)n(Cc2ccccc2)c(=O)[nH]c1=O	1%	15µM*	i	9%	?
CS(=O)(=O)N1CCC(N2CCN(Cc3ccccc3)C(=O)C2=O)CC1	-1%	nt	-9%	nt	nt
COc1ccc(CNC(=S)Nc2ccccc2-c2ccccc2)cc1	nt	8.3µM*	nt	nt	?
O=c1c2c3c(sc2n2cnnc2n1-c1ccccc1)N(Cc1ccccc1)CCC3	nt	4.1µM*	nt	-19%	?
O=C1CCC[C@@H]2C[C@@]3(C[C@@H]4CCN1[C@H]24)Nc1cc([N+](=O)[O-])ccc1NC3=NCc1ccccc1	-29%	nt	-11%	nt	nt
COc1ccc(Cl)cc1Nc1nc(-c2sc(NC(=O)CC(C)C)nc2C)cs1	?	9.3µM*	?	-5%	10µM*
CCC(C)n1c(-c2ccco2)nc2nc3ccccc3nc21 (stereo not given)	nt	10µM*	nt	nt	?
Cc1cc(O)c(N)c(C)c1Cl	-10%	?	-2%	-6%	3.3µM*
Cc1noc(-c2ccc(N3CCC(C)CC3)c([N+](=O)[O-])c2)n1	0%	nt	1%	nt	nt
Cc1nn(-c2nnc(NCc3ccccc3)nn2)c(C)c1Br	-23%	0.33µM*	-15%	-17%	0.59µM*
CC1CCC(NC(=S)NCCN(C)C)CC1 (stereo not given)	-6%	38%[5.75 µM]	i	5%	72%
CCCCCCN(CCCCCC)C(=O)Cc1c(-c2ccc(F)cc2)[nH]c2ccccc12	-25%	?	-6%	4%	5.9µM*
CCCCCCCn1c(=N)n(CC(=O)c2ccco2)c2ccccc21	-26%	12µM*	-20%	-5%	nt
CC(C)C(c1nnnn1CC1CCCO1)N1CCN(C2CCCC2)CC1 (stereo not given)	-24%	13µM*	nt	-1%	6%
Cc1ccc(N2CC(C(=O)Nc3cccc(F)c3)CC2=O)cc1 (stereo not given)	-22%	2.3µM*	i	-6%	-6%
O=C1C=CC(=O)N1c1ccc(OC(F)F)cc1	-21%	9.3µM*	i	0%	5%
Cc1onc(-c2ccccc2Cl)c1C(=O)O/N=C(\N)c1ccccc1	nt	17%	nt	-13%	?
CC(=NNC(=S)N1CCCC1)c1ccccn1	?	nt	?	88%	nt
COCCCNC(=O)c1cccc(S(=O)(=O)N2CC3(C)CC2CC(C)(C)C3)c1 (stereo not given)	nt	-5%	nt	87%	?
COc1cccc(-c2cc3c(c(OC)c2)OCCN(S(=O)(=O)c2ccccc2OC(F)(F)F)C3)n1	-6%	nt	-16%	nt	nt
COc1cccc(NC(=O)C2C3C=CC4(O3)C2C(=O)N(CCCN2CCCC(C)C2)C4C(=O)NC2CCCCC2C)c1 (stereo not given)	-8%	10µM*	-8%	2%	-17%
ClCc1nc2ccccc2n1Cc1ccccc1	nt	?	nt	-1%	6.6µM*
CCCCN1/C(=C/c2cccc[n+]2C)Sc2cc(NC(C)=O)ccc21	nt	11%	nt	-6%	4.1µM*
COc1ccc(S(=O)(=O)N2CCN(c3nc(-c4cccs4)nc4ccccc34)CC2)cc1	-13%	nt	-16%	nt	nt
CCOC(=O)Nc1nc(-c2ccccc2)c(C(=O)c2ccc(Cl)cc2)s1	?	nt	nt	12%	?
Cn1c(SCCCC(=O)c2ccc(F)cc2)nnc1-c1ccncc1	2%	10µM*	nt	3%	?
O=C(O)C1Nc2c(O)cccc2C2C=CCC12 (stereo not given)	-8%	15µM*	-16%	-26%	10%
